We go through 50 compounds from PubChem BioAssay AID540276 (National Center for Advancing Translational Sciences (NCATS), 2011).

The structures appear in SMILES notation. Among all 300,000 compounds or so, about 5,400 (1.8%) were called active. About 28% were inconclusive and are not listed. What follows is part of a selection rich in actives, with near analogues and random picks from the rest. A number with no mark means an inactive call. Calls come from the whole dose curve; tested in HEK293 cells.
% is set by controls: 0 for no effect and ±100 for the full control effect; potency is the fitted concentration of half-maximal effect.

A short description of the assay: qHTS for inhibitors of binding or entry into cells for Marburg Virus. To be noted: Marburg virus pseudotyped entry inhibition, cell reporter; series mostly up to 37.8 µM; activity change, negative = inhibition: at the top concentration.
`O=C(CNC(=O)C1COc2ccccc2O1)N/N=C/c1cc(Br)c(O)c(Br)c1` (stereo not given): the “activity change, negative = inhibition” value is -3.34% [at 46.1 µM].

In the case of `COc1ccc(NC(=O)N2CCCC2C(=O)NCc2ccccc2Cl)cc1` (stereo not given), the “activity change, negative = inhibition” value was 0.978%.

On to `O=C(O)c1ccc(N/N=C/c2cn(-c3ccccc3)nc2-c2cccs2)cc1`, for which the Potency was 4.47 µM (active).

Regarding `CC(=O)Nc1ccc(S(=O)(=O)Nc2ccc(N3CCOCC3)c(F)c2)cc1`, the “activity change, negative = inhibition” value is -4.97%.

For `C/C(=C\C(=O)c1ccc(Br)cc1)N1CCCCC1`, the “activity change, negative = inhibition” value was 2.93%.

`COc1ccc(NS(=O)(=O)c2ccc(C)c(C(=O)NCC(c3cccs3)N3CCOCC3)c2)cc1` (stereo not given): the “activity change, negative = inhibition” value is 17.2%.

Turning to `CCOc1ccc(CCNC(=O)COC(=O)c2c(OC)cccc2OC)cc1OCC`, the “activity change, negative = inhibition” value is -14.9%.

As to `CCC(=O)Nc1ccc(S(=O)(=O)Nc2c(NC)c3ccccc3oc2=O)cc1`, the “activity change, negative = inhibition” value was -29.2% [at 46.1 µM].

For the compound `CC[C@@H]1Cc2cc(O)ccc2C2=C1c1ccc(O)cc1C[C@H]2CC`, the Potency was 35.5 µM (active).

On to `COc1ccc(NC(=O)c2cccc(Cl)c2)c[n+]1[O-]`, for which the “activity change, negative = inhibition” value was 5.7%.

Consider `Cc1ccc(/C=N/NC(=O)COc2ccccc2-c2ccccc2)cc1`, for which the Potency was 1.3 µM (active).

As to `O=C1c2cccc3cccc(c23)C(=O)N1CCCCCc1n[nH]c(=S)o1`, the “activity change, negative = inhibition” value is -2.52% [at 46.1 µM].

Consider `COc1ccc(NS(=O)(=O)c2ccc(N3CCOCC3)c(NC(=O)c3ccccc3Br)c2)cc1`, for which the Potency is 2.51 µM (active).

With `NC(=O)C1CCN(C(=O)c2cn(-c3ccccc3)nc2-c2cccnc2)CC1`, the “activity change, negative = inhibition” value was 7.53%.

As to `COc1ccc(OC)c(NC(=O)CN2CCN(C(=O)c3ccco3)CC2)c1`, the “activity change, negative = inhibition” value was 10.5%.

For `Cc1cc(Br)ccc1NC(=O)c1cnc(N2CCN(c3ccccn3)CC2)c2ccccc12`, the Potency is 9.2 µM (active).

In the case of `c1ccc(C2c3[nH]c4ccccc4c3CCN2Cc2cccn2-c2cccnc2)nc1` (stereo not given), the “activity change, negative = inhibition” value was -6.35% [at 46.1 µM].

As to `CCN(CC)CCOc1ccc2c(c1)C(=NNC(=O)c1ccccn1)c1cc(OCCN(CC)CC)ccc1-2`, the Potency is 10.3 µM (active).

Regarding `CC(=O)Nc1ccc(S(=O)(=O)NCC(=O)OCC(=O)c2ccc[nH]2)cc1`, the “activity change, negative = inhibition” value was -2.18%.

For `COc1ccc(CNC(=O)c2cc3c(=O)[nH]c4ccc(C)cc4c3s2)c(OC)c1`, the “activity change, negative = inhibition” value was -18.7% [at 46.1 µM].

In the case of `COc1cccc2sc(NNC(=O)c3nc4ccccc4s3)nc12`, the “activity change, negative = inhibition” value was -10.8%.

`O=C(Cc1c[nH]c2ccccc12)OCCOC(=O)Cc1c[nH]c2ccccc12`: the Potency was 18.3 µM (active).

Turning to `CC(C)(C)c1ccc(C(=O)N2CCN(CCNC(=O)C(=O)Nc3ccc(F)cc3)CC2)cc1`, the “activity change, negative = inhibition” value is -27.6%.

Turning to `Oc1ccccc1N1CCN(C(=S)NCc2ccccc2)CC1`, the “activity change, negative = inhibition” value was 2.88% [at 46.1 µM].

Consider `CCc1ccccc1N(CC(=O)NCC1CCCO1)C(=O)CCC(=O)Nc1nccs1` (stereo not given), for which the “activity change, negative = inhibition” value is 5.09% [at 46.1 µM].

For `c1ccc2c(c1)CSc1sccc1C2=C1CCNCC1`, the Potency was 6.51 µM (active).

Regarding `COc1cc(SC)ccc1C(=O)Nc1cc(C)ccn1`, the Potency was 14.6 µM (active).

For the compound `COc1ccccc1NC(=O)N(O)C1(C#N)CCCCC1`, the “activity change, negative = inhibition” value is -15.2%.

As for `COc1cccc([C@@H]2Oc3ccc(OC)cc3C(=O)[C@@H]2OC(=O)Nc2cc(OC)c(OC)c(OC)c2)c1`, the “activity change, negative = inhibition” value is 12.9% [at 14.2 µM].

As to `Cc1ccc(CNC(=O)c2c(-c3ccccc3)noc2C)cc1`, the “activity change, negative = inhibition” value is 5.17% [at 46.1 µM].

On to `O=C(OCCOc1ccccc1F)c1cc(S(=O)(=O)N2CCOCC2)ccc1F`, for which the “activity change, negative = inhibition” value is -2.85% [at 46.1 µM].

With `CN(C)c1cc2c(Nc3ccc4c(cnn4Cc4ccccc4)c3)ncnc2cn1`, the Potency is 8.91 µM (active).

For `COc1ccc(C(O)(C2CCCCC2)C(CN2CCCC2)c2ccccc2)cc1` (stereo not given), the Potency was 8.91 µM (active).

Take `Cc1ccccc1CN1CCNC(=O)C1CC(=O)NCCC1=CCCCC1` (stereo not given): the “activity change, negative = inhibition” value was -26%.

Turning to `CC1CCN(C(=O)C2CCN(S(=O)(=O)N3CCC4(CC3)OCCO4)CC2)CC1`, the “activity change, negative = inhibition” value is 5.15% [at 46.1 µM].

On to `COc1ccccc1NS(=O)(=O)c1ccc(C(=O)N2CCN(c3ccccc3O)CC2)cc1`, for which the “activity change, negative = inhibition” value was -25.2%.

Regarding `O=C(NNC(=O)C(O)c1ccccc1)NC1CCCCC1` (stereo not given), the “activity change, negative = inhibition” value is 15.9% [at 46.1 µM].

On to `CC1=NNC(=O)C1CCC(=O)N/N=C(\C)c1ccc(Cl)cc1` (stereo not given), for which the “activity change, negative = inhibition” value is 21% [at 46.1 µM].

Consider `CCn1c(SCC(=O)NC2CCCC2)nnc1-c1ccoc1C`, for which the “activity change, negative = inhibition” value is 1.25% [at 46.1 µM].

As to `CC(Oc1ccc(Br)cc1)C(=O)NCC(c1ccco1)N1CCCCC1` (stereo not given), the “activity change, negative = inhibition” value was 1.61%.

As for `O=C(COC(=O)c1ccc(Br)o1)NC12CC3CC(CC(C3)C1)C2`, the “activity change, negative = inhibition” value was 31%.

Turning to `CN(CC(=O)NCCc1ccc(S(N)(=O)=O)cc1)CC(=O)Nc1ccc(Cl)cc1`, the “activity change, negative = inhibition” value was 12.9%.

Regarding `Cc1cc(NC(=O)c2cc3ccccc3o2)no1`, the “activity change, negative = inhibition” value is 10.1% [at 46.1 µM].

Consider `Cc1cc(C)cc(OCC(=O)Nc2nc3ccc([N+](=O)[O-])cc3s2)c1`, for which the “activity change, negative = inhibition” value is 16.2%.

`Cc1ccc(-c2csc(C(C#N)=C(O)CN3CCN(C(=O)c4ccco4)CC3)n2)cc1`: the “activity change, negative = inhibition” value was -0.39% [at 46.1 µM].

`CC(C)C(c1nnnn1CCc1ccccc1)N1CCN(C(=O)c2ccco2)CC1` (stereo not given): the “activity change, negative = inhibition” value was -1.5%.

As to `CCOc1ccc(NC(=O)CSc2c3c(nc4ccccc24)CCCC3)cc1`, the “activity change, negative = inhibition” value was 3.83% [at 46.1 µM].

As for `CCOC(=O)CN(C)Cc1c[nH]c2ccccc12`, the “activity change, negative = inhibition” value was -2.54%.

With `O=C(c1ccc2c(c1)N(Cc1ccccc1)C(=O)c1ccccc1S2(=O)=O)N1CCCC1`, the “activity change, negative = inhibition” value is -4.79% [at 46.1 µM].

For `COc1cccc(/C=N/Nc2ccc(S(=O)(=O)Nc3ccccc3C(=O)O)cc2[N+](=O)[O-])c1O`, the “activity change, negative = inhibition” value was 28.6%.
